Test results reported in PubChem BioAssay (NCI).
The panel holds about 79,000 compounds, 15% with a hit somewhere; the sample as a whole holds those more often. A number with no mark means an inactive call. Cut-off read from the data, not from the text of the source: active = growth inhibition above about 70%; inactive = the rest. Where a SMILES comes first, the peptide text is derived from it. The star is where a group is joined. Cbz = O=C(OCc1ccccc1)*

Experiment: NCI Yeast Anticancer Drug Screen. Data for the sgs1 mgt1 strain (AID 161);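 note: 0% = growth of cultures given vehicle only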
Conditions: S. cerevisiae sgs1 mgt1 strain, at 50.0 µM, hits give high values
In short: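 Test agents were incubated with a DNA-repair-mutant yeast strain. Growth was then read and compared against vehicle-treated controls.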

SMILES	growth inhibition
Cc1ccc(S(=O)(=O)N/N=C/c2oc(-c3ccncc3)c(-c3ccncc3)c2[N+](=O)[O-])cc1	17.4%
O=C1C=C(Nc2cccnc2)c2ccccc2C1=O	0.4%
COc1ccc(-c2coc3cc(O)cc(O)c3c2=O)cc1	59.4%
Cn1cc(/C=C/C(=O)c2ccccc2[N+](=O)[O-])c2ccccc21	2.6%
C=CCOC(C)OCC=C	-1.35%
O=c1[nH]nnc2ccccc12	1.85%
COc1ccc(C)c(C2=CCCCC2)c1	-9.15%
C=CCc1ccc(O)c(OC)c1	-10.4%
O=C1NCC2(CCN(Cc3ccccc3)CC2)N1c1ccccc1	2.4%
CN(C)c1nc2[nH]ncc2c(=O)[nH]1	5.7%
Cc1c(-c2ccc3c(c2)COC3)sc(N)c1C#N	27.2%
COc1ccc(NC(=O)CC(=O)N/N=C/c2ccc(N(CCC#N)S(=O)(=O)c3ccccc3)cc2)cc1	-29.5%
CC12CC(=O)C3C(CCC4=CC(=O)CCC43C)C1CC=C2CC(=O)O (stereo not given)	-23.4%
COc1ccc(C2S/C(=C\c3cccc(O)c3)C(=O)N2NC(=O)Cc2ccccc2)cc1 (stereo not given)	-6.2%
CCS(=O)(=O)OCCOC	-17.1%
O=C1C=C/C(=N/c2ccc(O)o2)c2ccccc21	20.1%
CCCN1CCc2c([nH]c3cc(OC)ccc23)C1C (stereo not given)	-5.05%
CC(C)=NC(C(=O)O)C(C)(C)S (stereo not given)	-18.1%
COC(=O)C(NC(=O)C(C)NC(=O)C1CCCN1C(=O)CNC(=O)C(CO)NC(=O)C(NC(=O)OCc1ccccc1)C(C)O)C(C)O (stereo not given) (Cbz-TSGPAT-OMe; configuration not given here)	-4.7%
CCCCC(CC)CN(CC(CC)CCCC)C(=O)C(C)OC(=O)C(CC)CCCC (stereo not given)	18%

SMILES	growth inhibition
CCC(=O)Nc1cc([N+](=O)[O-])cc([N+](=O)[O-])c1	-13.3%
C=C(Br)CNCC(=C)Br	5%
CN(C)Cc1cc(C(=O)/C=C/c2c(Cl)cccc2Cl)cc(CN(C)C)c1O	-3%
CC(C)(C)c1ccc(C(=O)N2CCOC23CCCCC3)cc1	7.25%
O=C(O)c1ccc(C2C3C=CC(C3)C2[N+](=O)[O-])cc1 (stereo not given)	-20.2%
CCC/C=C/c1cc2c(cc1O)CC[C@@H]1[C@@H]2CC[C@]2(C)[C@@H](O)CC[C@@H]12	45.6%
O=C1c2ccccc2-c2oc(=O)c3ccccc3c21	-6.05%
O=c1[nH]c2cc(Cl)ccc2nc1/C=C(\O)c1cccc2ccccc12	28.6%
CC(=O)OC/C=C(\C)CCC=C(C)C	-12.2%
CCCCCCCSCC(O)COC(c1ccccc1)(c1ccccc1)c1ccccc1 (stereo not given)	-29.6%
NC(=O)NNc1ccccc1	-1.85%
Cn1c(=O)c(C(c2ccccc2)c2c(O)c3ccccc3n(C)c2=O)c(O)c2ccccc21	-19.2%
CCCc1[nH]n(-c2cccc([N+](=O)[O-])c2)c(=O)c1N=Nc1ccc(Cl)cc1	21.5%
N#CCCN(c1ccc(C=O)cc1)S(=O)(=O)c1ccccc1	-1.75%
O=[N+]([O-])c1c(O)c(O)c2ccccc2c1Nc1ccccc1	-0.3%
COc1ccc(OC)c(CCCCC(N)=O)c1	7.3%
c1ccc(CCN=C2c3ccccc3-n3cccc32)nc1	-6.75%
CSc1nnc(CCC(=O)Nc2ccc(Cl)cc2Cl)o1	10.9%
COc1cc(C(=O)Nc2ccc(S(=O)(=O)Nc3nc(C)cc(C)n3)cc2)cc(OC)c1OC	-6.65%
COC(=O)C1(CC(=O)CC(=O)CC2(C(=O)OC)NC(=S)NC(=O)C2C#N)NC(=S)NC(=O)C1C#N (stereo not given)	-24.6%
